This note sets out measurements from PubChem BioAssay (Tox21).

Values without a mark were called inactive. Results filed as inconclusive are left out. Activity calls are given as the source filed them. Unless noted, the call rests on the fitted dose curve; in most records, active means well fitted curve in the direction sought with a large enough effect in the repeat runs; inconclusive means weak or mixed curves; inactive means no such curve, though single readings can be large; an effect the other way counts as inactive or inconclusive.

The nature of test [1]: A CellTox Green Cytotoxicity Assay to monitor cytotoxicity in HepG2 cells - 8 hour (AID 1224890). Further: nearly all actives have a fitted effect of over 45% in size. Further: potency means the concentration at half of the fitted maximal effect. A digest of the protocol: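 Read-out is fluorescence of a cyanine dye excluded from live cells that stains DNA of dead HepG2 cells, with signal proportional to cytotoxicity. Plates were read at 0, 8, 16, 24, 32 and 40 h after compound addition.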
Test [2] is described as follows: qHTS assay to identify small molecule antagonists of the androgen receptor (AR) signaling pathway using the MDA cell line in the presence of 0.5 nM R1881 - cell viability counter screen (AID 1259242). Further: nearly all actives have a fitted effect of over 45% in size. Further: potency means the concentration at half of the fitted maximal effect. A digest of the protocol:
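Counter screen for cytotoxicity run in the same wells as the AR antagonist reporter screen: MDA-kb2 cells were treated 16 hr with test compounds and 0.5 nM R1881, then live-cell protease activity was measured by fluorescence.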
In general terms: In qHTS, concentration-response curves come from the screen itself.

Test [3] addresses Estrogen receptor (Homo sapiens) (UniProt P03372). Kind of test: qHTS assay to identify small molecule antagonists of the estrogen receptor alpha (ER-alpha) signaling pathway using the BG1 cell line in the presence of 0.1 nM 17-beta-estradiol (AID 1259244). Further: nearly all actives have a fitted effect of over 50% in size. A digest of the protocol: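 Cells: VM7Luc4E2, endogenous ER-alpha, 4x ERE-luc stable. Pre-culture 5 d, phenol red-free, charcoal-stripped FBS. Plated 24 h, compound + E2 0.1 nM final, 22 h 37C/5% CO2. Readout ONE-Glo luminescence.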

Test [4] can be described thus: qHTS assay to identify small molecule phospholipidosis (PLD) inducers (AID 1259344; active means well fitted curve in the direction sought with a large enough effect; an effect the other way counts as inactive or inconclusive). The method, boiled down:
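HepG2 cells grown on collagen I take up LipidTOX Red while exposed to compound for 24 h; after fixation they are imaged at 20x and pit metrics are extracted.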

A short description of test [5]: qHTS assay to identify small molecule HDAC inhibitors (AID 1259364). Further: nearly all actives have a fitted effect of over 45% in size. Further: potency means the concentration at half of the fitted maximal effect. A digest of the protocol: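 Luminescence from a cell-permeant luminogenic class I/II HDAC substrate reports endogenous deacetylase activity in intact HCT-116 cells treated with compounds for 2 h.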
Test [6] in a line: qHTS assay to identify small molecule HDAC inhibitors - cell viability counter screen (AID 1259365). Further: nearly all actives have a fitted effect of over 50% in size. Further: potency means the concentration at half of the fitted maximal effect. The method, boiled down: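 Wild-type HCT-116 cells, 1,500/well, cultured overnight, then compound-treated 2 h at 37 C. Viability measured as ATP luminescence with CellTiter-Glo after 30 min at room temperature.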
A short description of test [7]: qHTS assay to identify small molecule agonists of the sonic hedgehog signaling (Shh) pathway - cell viability counter screen (AID 1259366). Further: nearly all actives have a fitted effect of over 50% in size. Further: potency means the concentration at half of the fitted maximal effect. A digest of the protocol: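 NIH/3T3-derived Gli1-Luc reporter cells, 2,000 per well, received compound after 4 h and were treated about 23 h at 37C. Viability measured in the same wells by CellTiter-Fluor fluorescence after 1 h.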

Test [8] deals with Androgen receptor (Homo sapiens) (UniProt P10275). Description: qHTS assay to identify small molecule antagonists of the androgen receptor (AR) signaling pathway using the MDA cell line in the presence of 0.5 nM R1881 (AID 1259243). Further: nearly all actives have a fitted effect of over 50% in size. Further: potency means the concentration at half of the fitted maximal effect. The method, boiled down: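 Luciferase luminescence is the read-out: compounds are tested for suppressing 0.5 nM R1881-driven MMTV reporter activity in MDA-kb2 cells after 16 hr at 37C.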
Androgen receptor (Homo sapiens), sequence (P10275 whole entry, looked up): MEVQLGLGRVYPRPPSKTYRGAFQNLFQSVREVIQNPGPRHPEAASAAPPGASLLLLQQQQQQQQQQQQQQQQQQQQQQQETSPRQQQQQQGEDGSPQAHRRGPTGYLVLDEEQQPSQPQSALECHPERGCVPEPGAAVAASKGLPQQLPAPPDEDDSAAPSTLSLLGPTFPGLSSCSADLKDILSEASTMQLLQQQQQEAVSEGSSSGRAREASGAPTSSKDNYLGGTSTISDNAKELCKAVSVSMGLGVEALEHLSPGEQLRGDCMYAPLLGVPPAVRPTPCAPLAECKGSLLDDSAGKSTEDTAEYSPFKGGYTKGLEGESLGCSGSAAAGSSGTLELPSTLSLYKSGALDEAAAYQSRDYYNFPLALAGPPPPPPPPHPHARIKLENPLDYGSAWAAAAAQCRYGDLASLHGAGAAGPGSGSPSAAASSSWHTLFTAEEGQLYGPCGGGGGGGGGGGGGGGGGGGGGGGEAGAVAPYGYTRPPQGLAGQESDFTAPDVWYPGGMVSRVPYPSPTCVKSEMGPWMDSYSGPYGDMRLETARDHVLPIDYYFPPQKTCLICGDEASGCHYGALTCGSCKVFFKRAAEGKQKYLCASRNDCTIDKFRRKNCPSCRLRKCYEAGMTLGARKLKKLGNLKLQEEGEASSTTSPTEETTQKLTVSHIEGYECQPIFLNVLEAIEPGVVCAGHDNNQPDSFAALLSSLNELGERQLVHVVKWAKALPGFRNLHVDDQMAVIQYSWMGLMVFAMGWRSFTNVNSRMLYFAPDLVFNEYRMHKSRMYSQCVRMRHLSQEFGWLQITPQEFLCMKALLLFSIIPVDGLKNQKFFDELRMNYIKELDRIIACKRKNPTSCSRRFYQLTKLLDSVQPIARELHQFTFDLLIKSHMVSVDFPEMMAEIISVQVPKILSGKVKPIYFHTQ

A short description of test [9]: qHTS assay to identify small molecule antagonists of the sonic hedgehog signaling (Shh) pathway - cell viability counter screen (AID 1259367). Further: nearly all actives have a fitted effect of over 55% in size. Further: potency means the concentration at half of the fitted maximal effect. The method, boiled down: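 After a 4 hr settling period, 3T3 Gli1-Luc cells were treated with DMSO-dissolved chemicals and conditioned medium, kept 24 hr at 37C in 5% CO2, and assayed for viability by CellTiter-Fluor fluorescence following 1 hr reagent incubation.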

Test [10] is described as follows: qHTS assay to identify small molecule antagonists of the estrogen receptor alpha (ER-alpha) signaling pathway using the BG1 cell line in the presence of 0.1 nM 17-beta-estradiol - cell viability counter screen (AID 1259241). Further: nearly all actives have a fitted effect of over 40% in size. A digest of the protocol:
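VM7Luc4E2 cells (endogenous full-length ER-alpha, 4xERE-luciferase), cultured 5 days in charcoal-stripped serum, exposed to compounds with 0.1 nM 17beta-estradiol (final) for 22 hr at 37C. Viability read in same wells as live-cell protease fluorescence after 30 min.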

Estrogen receptor (Homo sapiens), sequence (P03372 whole entry, looked up): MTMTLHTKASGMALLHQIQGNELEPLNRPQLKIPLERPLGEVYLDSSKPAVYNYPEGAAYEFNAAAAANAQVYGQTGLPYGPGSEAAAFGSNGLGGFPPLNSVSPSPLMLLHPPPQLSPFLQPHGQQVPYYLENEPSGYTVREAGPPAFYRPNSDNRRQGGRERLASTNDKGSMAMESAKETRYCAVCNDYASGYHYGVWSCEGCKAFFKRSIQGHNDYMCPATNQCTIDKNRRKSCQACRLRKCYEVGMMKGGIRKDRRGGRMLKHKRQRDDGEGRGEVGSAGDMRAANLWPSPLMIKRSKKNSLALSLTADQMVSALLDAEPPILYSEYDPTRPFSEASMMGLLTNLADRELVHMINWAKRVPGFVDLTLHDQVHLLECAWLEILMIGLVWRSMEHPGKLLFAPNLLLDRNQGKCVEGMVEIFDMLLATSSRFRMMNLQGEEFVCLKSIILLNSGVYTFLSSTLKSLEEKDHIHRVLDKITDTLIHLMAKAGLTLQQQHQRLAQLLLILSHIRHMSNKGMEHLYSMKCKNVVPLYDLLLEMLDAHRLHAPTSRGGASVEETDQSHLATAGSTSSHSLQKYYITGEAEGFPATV

`CC1(C)O[C@@H]2C[C@H]3[C@@H]4CCC5=CC(=O)C=C[C@]5(C)[C@H]4[C@@H](O)C[C@]3(C)[C@]2(C(=O)CO)O1`: the Potency result in test [1], in [2], in test [3], in test [5], in [6] and in test [7] was “inactive” throughout. The compound was classed as inactive in test [4].

Turning to `C[N+](C)(C)CCOC(N)=O`, the Potency result in test [1], in test [2], in [8], in test [5], in test [6] and in test [7] was “inactive” throughout. The Potency entry in test [9] is “inactive”. Also, the outcome in test [4] was inactive.

For the compound `c1cnc2c(n1)CCCC2`, the Potency in test [1] was 38.9 µM (active). Further, the Potency result in [10], in test [5] and in [7] was “inactive” in each case.

On to `Cc1cc(O)c2c(O)c3c(O)cccc3cc2c1`, for which the Potency result in test [1], in test [10], in [5], in test [6], in test [7] and in test [9] was “inactive” each time. For the same compound, the result in test [4] was inactive.

With `CCCCC/C(=C\c1ccccc1)CO`, the Potency entry in [1], in test [10], in test [5], in test [6], in test [7] and in test [9] was “inactive” in each case.

As for `C[Si]1(C)O[Si](C)(C)O[Si](C)(C)O1`, the Potency entry in [1], in [10], in test [5], in [6] and in test [7] was “inactive” throughout.

On to `CN1Cc2cc(C(=O)N3CCC(C4CCNCC4)CC3)ccc2N[C@@H](CC(=O)O)C1=O`, for which the Potency result in test [1], in [10], in [3], in test [5], in [6] and in test [7] was “inactive” throughout. Further, in test [9], the Potency entry was “inactive”.

In the case of `CC(CCO)CCc1ccccc1` (stereo not drawn), the Potency result in test [1], in test [10], in test [3], in [5], in test [6] and in test [7] was “inactive” in each case. For the same compound, the Potency entry in [9] was “inactive”.

Consider `COc1ccc(C(=O)c2cccc(O)c2)c(OC)c1`, for which the Potency result in test [1], in test [2], in test [8], in test [3], in test [5] and in test [6] was “inactive” each time. Further, the Potency entry in [7] and in test [9] was “inactive” throughout.

Consider `COC(=O)Nc1nc2ccc(C(=O)c3cccs3)cc2[nH]1`, for which the Potency entry in [1], in [10], in test [6] and in [7] was “inactive” in each case. For the same compound, the outcome in [4] was inactive. Moreover, in test [5], the Potency was 11.9 µM (active).

As for `CCCCC(CC)CNCC(CC)CCCC` (stereo not drawn), the Potency result in [1], in test [10], in test [5], in test [6] and in [7] was “inactive” each time.

As for `CCCCN(CCCC)C(=S)SSC(=S)N(CCCC)CCCC`, the Potency result in test [1], in test [10], in [3], in [5] and in [9] was “inactive” throughout.

Take `CCCCCCOC(=O)CCCCCCCC(=O)OCCCCCC`: the Potency entry in test [1], in test [10], in test [5], in test [6], in test [7] and in test [9] was “inactive” in each case.

As for `CC(N)CN` (stereo not drawn), the Potency entry in [1], in test [2], in test [3], in test [5], in test [6] and in test [7] was “inactive” throughout.

Take `COC(=O)[C@@H]1CC2=CC(=O)CC[C@]2(C)[C@@]23O[C@@H]2C[C@@]2(C)[C@@H](CC[C@@]24CCC(=O)O4)[C@H]13`: the Potency result in [1], in test [2], in [3], in test [6], in test [7] and in test [9] was “inactive” each time. Also, the compound was classed as inactive in [4].

As for `OC(CCCN1CCCCC1)(c1ccccc1)c1ccccc1`, the Potency result in test [1], in test [2], in [8], in test [3], in test [7] and in test [9] was “inactive” each time.

Turning to `CC1=CC(=O)CC(C)(C)C1(O)/C=C/C(C)=C\C(=O)O` (stereo not drawn), the Potency result in test [1], in [10], in test [5], in test [6], in [7] and in test [9] was “inactive” each time.

In the case of `Cc1cc(O)c(C(C)C)cc1Cl`, in test [1], the Potency is 43.6 µM (active). Moreover, the Potency entry in [2], in test [3], in test [5], in test [6], in test [7] and in test [9] was “inactive” each time. For the same compound, the call in [4] was inactive.

Take `CC(Cl)C(Cl)Cl` (stereo not drawn): the Potency result in [1], in test [2], in test [3], in test [5], in [6] and in test [7] was “inactive” each time.

As to `C[C@@H]1C[C@H]2[C@@H]3CCC4=CC(=O)C=C[C@]4(C)[C@@]3(F)[C@@H](O)C[C@]2(C)[C@H]1C(=O)CO`, the Potency entry in [1], in [10], in [5], in [6] and in test [7] was “inactive” in each case.

Turning to `O=C(CCCN1CCN(c2ccc(F)cc2)CC1)NC1c2ccccc2CSc2ccccc21` (stereo not drawn), the Potency result in [1], in test [10], in [5] and in test [6] was “inactive” throughout. In addition, the call in test [4] was inactive.

For `CCCCCCCC/C=C\CCCCCCCC(=O)OC`, the Potency entry in test [1], in test [10], in test [5], in test [6], in test [7] and in [9] was “inactive” throughout.

Turning to `CC(=O)[C@H]1CC[C@H]2[C@@H]3C[C@H](C)C4=CC(=O)CC[C@]4(C)[C@H]3[C@@H](O)C[C@]12C`, the Potency result in [1], in test [2], in test [5], in [6], in [7] and in [9] was “inactive” each time. Further, the outcome in test [4] was inactive.

In the case of `CCCCCCCCCCOS(=O)(=O)O`, the Potency entry in [1], in [2], in [3] and in test [7] was “inactive” in each case.

As to `Fc1ccccc1[C@@H](F)COC1CCC(Nc2ncnc3[nH]ncc23)CC1` (stereo partly drawn), the Potency entry in [1], in test [5] and in test [7] was “inactive” each time. Further, the Potency in test [8] is 15.4 µM (active).

`CCC(Cc1ccccc1)(C(=O)c1ccc(N2CCOCC2)cc1)N(C)C` (stereo not drawn): the Potency result in [1], in test [5], in test [6] and in [7] was “inactive” throughout.

Regarding `CCOc1cc(N)c(Cl)cc1C(=O)NCC1CN(Cc2ccc(F)cc2)CCO1` (stereo not drawn), the Potency result in test [1], in [3], in [5], in [6] and in [7] was “inactive” throughout. Besides, the call in [4] was inactive.

On to `C=CC(C)=CCC=C(C)C`, for which the Potency entry in test [1], in test [2], in [5], in test [6], in test [7] and in test [9] was “inactive” each time.

With `Cc1cc(C(=C2C=CC(=Nc3ccc(S(=O)(=O)O)cc3S(=O)(=O)O)C=C2)c2ccc(Nc3ccc(S(=O)(=O)O)cc3)cc2)ccc1N`, the Potency result in test [1], in test [3], in [5], in test [6], in test [7] and in test [9] was “inactive” throughout.

For `COc1ccccc1N=Nc1c(S(=O)(=O)O)cc2cc(S(=O)(=O)O)cc(NC(C)=O)c2c1O`, in test [1], the Potency result is “inactive”. Further, the Potency in [2], in test [6], in test [7] and in test [9] was 25.7 µM (active) throughout.
